Inconclusive results are not listed. A call without a number means that no potency is given here. The source made the active and inactive calls. Unless noted, calls follow the shape of the dose curve; as a rule, active = well fitted curve in the direction sought with a large enough effect; inconclusive = small, poorly fitted or top-dose-only effect, or another doubt; inactive = no such curve, though single readings can be large; an effect the other way counts as inactive or inconclusive.
Key:
[1] = Quantitative High-Throughput drug screen in 47 multiple myeloma cell lines against the NCATS MIPE library collection: VP6_DJ cell viability assay (AID 1919867); also: potency is read from the fitted curve at half-maximal effect; nearly all actives have a fitted effect of over 40% in size
Summary of the method: (§1)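 ATP-based CellTiter-Glo luminescence after 48 h drug exposure (37 °C, 5% CO2) of 500 myeloma cells per well. DMSO-only wells set 100% viability, media-only wells 0%; MIPE 4.0 library added by pin tool.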

[2] = Quantitative High-Throughput drug screen in 47 multiple myeloma cell lines against the NCATS MIPE library collection: PCM6_Riken cell viability assay (AID 1919870); also: nearly all actives have a fitted effect of over 30% in size; also: potency is read from the fitted curve at half-maximal effect
Summary of the method: as §1

[3] = Quantitative High-Throughput drug screen in 47 multiple myeloma cell lines against the NCATS MIPE library collection: RPMI8226_ATCC cell viability assay (AID 1919871); also: nearly all actives have a fitted effect of over 30% in size
Summary of the method: as §1

[4] = Quantitative High-Throughput drug screen in 47 multiple myeloma cell lines against the NCATS MIPE library collection: KMS28BM_JCRB cell viability assay (AID 1919874); also: nearly all actives have a fitted effect of over 35% in size
Summary of the method: as §1

[5] = KB-3-1 P-gp reporter qHTS against the NCATS DSHEA and TCM libraries (AID 1919975)
Summary of the method: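 KB-3-1 parental line, 1536-well qHTS: cells seeded, ~4 h attachment, pintool compound addition, ~72 h at 37C, then CellTiter-Glo, 30 min RT, luminescence. Concentration-response format.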

[6] = qHTS Counterscreen for compound interference against the NCATS DSHEA and TCM libraries (AID 1919978); details: firefly luciferase detection reagent interference, luminescence;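 also: compounds preincubated with 1 µM D-luciferin or buffer before detection reagent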
Summary of the method: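 Compounds, titrated from 19.5 nM to 39.8 uM final, were pinned onto 1 uM D-luciferin or plain 100 mM potassium phosphate. After 15 min at room temperature, luciferin detection reagent was added for 30 min before the luminescence read.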

[7] = Dual reporter qHTS for agonist of Pregnane X Receptor (hPXR) against the NCATS DSHEA and TCM libraries: Fluorescence readout (AID 1920058)
Summary of the method: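 Cells were plated at 2000 per well and allowed to attach for 5 h. Test substances were pinned in and incubated roughly 24 h. CellTiter-Fluor was then added and fluorescence measured after 1 h.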

[8] = biological target: Nuclear receptor subfamily 1 group I member 2 (Homo sapiens) (UniProt O75469); test: Dual reporter qHTS for agonist of Pregnane X Receptor (hPXR) against the NCATS DSHEA and TCM libraries: Luminescence readout (AID 1920059)
Summary of the method: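 Luminescent PXR reporter read (ONE-Glo) after a CellTiter-Fluor viability read, following 24 h, 37C treatment of HepG2 cells stably carrying hPXR-Luc.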

[9] = biological target: Nuclear receptor subfamily 1 group I member 2 (Homo sapiens) (UniProt O75469); test: Dual reporter qHTS for antagonist of Pregnane X Receptor (hPXR) against the NCATS DSHEA and TCM libraries: Luminescence Readout (AID 1920060);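 also: HepG2 cells carrying hPXR luciferase reporter stimulated with rifampicin at 2 µM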
Summary of the method: (§2)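 HepG2 hPXR-Luc, 2000 cells/well, charcoal-stripped FBS medium; 5 h attach; RIF 2 uM final; 24 h 37C/5% CO2; CellTiter-Fluor 1 h, fluor 405/540; ONE-Glo 30 min RT, lum.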

[10] = Dual reporter qHTS for antagonist of Pregnane X Receptor (hPXR) against the NCATS DSHEA and TCM libraries: Fluorescence Readout (AID 1920061)
Summary of the method: as §2

[11] = qHTS drug screen for cell cycle checkpoint inhibitors in PARPi-resistant BRCA-mutant ovarian cancer cell lines. (AID 1963452; calls by dose curve); details: PEO1/OlaR viability, CellTiter-Glo luminescence, 96 h, stronger effect = lower value
Summary of the method: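 PEO1, PEO4 and PEO1/OlaR ovarian cancer cells, 600 per well, exposed 96 h at 37C to a dilution series. Viability read by CellTiter-Glo luminescence, normalized to DMSO and empty wells; activity summarized as Z-AUC.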

[12] = Quantitative High-Throughput drug screen in 47 multiple myeloma cell lines against the NCATS MIPE library collection: UTMC2_PLB cell viability assay (AID 1919868); also: nearly all actives have a fitted effect of over 55% in size
Summary of the method: as §1

[13] = Quantitative High-Throughput drug screen in 47 multiple myeloma cell lines against the NCATS MIPE library collection: PE2_PLB cell viability assay (AID 1919869); also: nearly all actives have a fitted effect of over 35% in size
Summary of the method: as §1

[14] = Quantitative High-Throughput drug screen in 47 multiple myeloma cell lines against the NCATS MIPE library collection: OPM2_DSMZ cell viability assay (AID 1919872); also: nearly all actives have a fitted effect of over 30% in size
Summary of the method: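 Luminescent ATP measurement with CellTiter-Glo gives viability, scaled between DMSO-only wells (100%) and media-only wells (0%). Cells, 500 per well, faced library compounds for 48 hours at 37C.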

[15] = Quantitative High-Throughput drug screen in 47 multiple myeloma cell lines against the NCATS MIPE library collection: KMS11_JCRBsus cell viability assay (AID 1919873); also: nearly all actives have a fitted effect of over 50% in size
Summary of the method: as §1

[16] = measured here: PEO1 parental Z-AUC

Chain of Nuclear receptor subfamily 1 group I member 2 (Homo sapiens) (O75469 whole entry, looked up): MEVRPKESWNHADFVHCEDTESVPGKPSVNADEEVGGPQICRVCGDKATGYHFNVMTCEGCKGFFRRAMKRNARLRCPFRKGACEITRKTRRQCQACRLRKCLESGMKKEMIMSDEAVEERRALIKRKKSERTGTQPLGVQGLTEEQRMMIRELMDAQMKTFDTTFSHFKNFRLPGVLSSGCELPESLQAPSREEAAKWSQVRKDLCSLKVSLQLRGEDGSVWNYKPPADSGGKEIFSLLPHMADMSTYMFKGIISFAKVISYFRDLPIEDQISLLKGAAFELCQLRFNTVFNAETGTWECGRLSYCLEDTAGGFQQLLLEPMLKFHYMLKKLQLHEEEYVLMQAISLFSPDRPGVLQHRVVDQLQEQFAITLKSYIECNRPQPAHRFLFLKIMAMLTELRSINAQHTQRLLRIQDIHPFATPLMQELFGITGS

O=c1c(O)c(-c2ccc(O)c(O)c2)oc2cc(O)cc(O)c12
Potency [1]: 16.6 µM (active)
Potency [2]: 18.7 µM (active)
Potency [3]: inactive
Potency [4]: inactive
outcome [5]: inactive
max response [6]: -0.891% (inactive)
outcome [7]: inactive
outcome [8]: inactive
outcome [9]: inactive
outcome [10]: inactive
Z-AUC [11]: 0.194 (inactive)
Z-AUC [11, 16]: 0.475
Z-AUC ([11]; measured here: PEO4 Z-AUC): 0.343

CN(C)c1nc(N(C)C)nc(N(C)C)n1
Potency [12]: inactive
Potency [13]: inactive
Potency [14]: inactive
Potency [4]: inactive
Z-AUC [11]: 1.32 (inactive)
Z-AUC [11, 16]: 0.778
Z-AUC ([11]; measured here: PEO4 Z-AUC): 0.807

CC(C)(Oc1ccc(C2CC2(Cl)Cl)cc1)C(=O)O (configuration not stated)
Potency [12]: inactive
Potency [13]: inactive
Potency [3]: inactive
Potency [14]: inactive
Potency [15]: inactive
Potency [4]: inactive
Z-AUC [11]: -0.348 (inactive)
Z-AUC [11, 16]: -0.606
Z-AUC ([11]; measured here: PEO4 Z-AUC): -0.292

CC(C)(C)C(=O)Oc1ccc(S(=O)(=O)Nc2ccccc2C(=O)NCC(=O)O)cc1
Potency [3]: inactive
Potency [14]: inactive
Potency [15]: inactive
Potency [4]: inactive
Z-AUC [11]: 1.22 (inactive)
Z-AUC [11, 16]: 0.948
Z-AUC ([11]; measured here: PEO4 Z-AUC): 1.16

Cn1c(=O)c2[nH]cnc2n(C)c1=O
Potency [13]: inactive
Potency [2]: inactive
Potency [3]: inactive
Potency [14]: inactive
Potency [15]: inactive
Potency [4]: inactive
Z-AUC [11]: 0.347 (inactive)
Z-AUC [11, 16]: 0.72
Z-AUC ([11]; measured here: PEO4 Z-AUC): 0.784

Nc1nnc(-c2cccc(Cl)c2Cl)c(N)n1
Potency [12]: inactive
Potency [3]: inactive
Potency [14]: inactive
Potency [15]: inactive
Potency [4]: inactive
Z-AUC [11]: -0.438 (inactive)
Z-AUC [11, 16]: 0.568
Z-AUC ([11]; measured here: PEO4 Z-AUC): 0.453

Cc1ccc(-c2cc(C(F)(F)F)nn2-c2ccc(S(N)(=O)=O)cc2)cc1
Potency [14]: inactive
Z-AUC [11]: 1.19 (inactive)
Z-AUC [11, 16]: 0.566
Z-AUC ([11]; measured here: PEO4 Z-AUC): 1.1
